Nrf2 activator: activators of Nrf2 (ARE) signaling. AREc32 ARE-luciferase reporter (MCF7-derived line), luminescence, 24 h. Potency, µM (titrated, usually from 46.1 µM), inactives show top-dose activation, most hits filed as activators. hit rate 0.31% among 410,000; also: potency is read from the fitted curve at half-maximal effect; % of control where 0% means no effect; nearly all actives have a fitted effect of over 65% in size
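Luminescent ARE reporter assay in AREc32_Fluc cells: overnight plating at 37 deg C, 24 hr compound incubation, Steady-Glo added, 30 min RT before reading.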
Nrf2 block: Nrf2 pathway inhibition. AID 504444. Potency, µM (highest dose often 46 µM), inactives show top-dose activity change, negative = inhibition, usual class: inhibitors. A549 ARE-Fluc reporter, luciferase luminescence, 18-24 h. hit rate 2.1% among 360,000; also: potency is read from the fitted curve at half-maximal effect; % is scaled to controls: 0 for no effect and ±100 for the full control effect; nearly all actives have a fitted effect of over 60% in size
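In this cell-based qHTS, ARE-driven firefly luciferase in A549 cells reports Nrf2 activity; the luminescent signal after BugLite lysis is the measured value, with a prior CellTiter-Fluor read for cell health.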
IL-2 act: activates IL-2 in a cell-based reporter assay. IL-2 activation reporter assay, cell-based qHTS; stimulated with anti-CD3/CD4/CD28 beads; in transgenic mouse T cells. activation, % (series mostly up to about 46 µM). hit rate 0.065% among 360,000. AID 652025; in the data active = activation above about 50%; inconclusive = mostly about 30% to 49%; also: 0% is about no effect
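Unstimulated transgenic mouse T cells, 750 per well, received compound and, after 60 minutes, anti-CD3/anti-CD4 bead plus anti-CD28 stimulation. EGFP and DsRed were quantified after 18 hours.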
A549 tox-1: counter-screen for Nrf2 inhibitors: cytotoxicity in A549 cells; Potency, µM (titrated, usually from 46 µM), for the others: top-dose activity change, negative = cytotoxicity, most hits filed as inhibitors; AID 504648; A549 ARE-Fluc cells, CellTiter-Fluor viability, 18-24 h; hit rate 0.16% among 390,000; also: potency is read from the fitted curve at half-maximal effect; % is scaled to controls: 0 for no effect and ±100 for the full control effect
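A549 ARE-Fluc cells in 5% FBS OPTI-MEM, 5000 cells/well, rested 2 h then exposed to compounds in concentration-response for 18-24 h at 37 °C. Viability by CellTiter-Fluor fluorescence (Ex 405/Em 525) after 30 min; luciferase luminescence (BugLite, 15 min, RT) read afterwards.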
FLuc enzyme inh: counter-screen for Nrf2 inhibitors: firefly luciferase enzyme inhibition | shares compounds with Nrf2 block | purified firefly luciferase, luminescence inhibition | Potency, µM (highest dose often 57.5 µM), for inactives: top-dose activity change, negative = inhibition, actives largely listed as inhibitors | hit rate 4% among 1,400; also: potency is read from the fitted curve at half-maximal effect; % is scaled to controls: 0 for no effect and ±100 for the full control effect; nearly all actives have a fitted effect of over 65% in size
Target sequence (P08659 whole entry, looked up): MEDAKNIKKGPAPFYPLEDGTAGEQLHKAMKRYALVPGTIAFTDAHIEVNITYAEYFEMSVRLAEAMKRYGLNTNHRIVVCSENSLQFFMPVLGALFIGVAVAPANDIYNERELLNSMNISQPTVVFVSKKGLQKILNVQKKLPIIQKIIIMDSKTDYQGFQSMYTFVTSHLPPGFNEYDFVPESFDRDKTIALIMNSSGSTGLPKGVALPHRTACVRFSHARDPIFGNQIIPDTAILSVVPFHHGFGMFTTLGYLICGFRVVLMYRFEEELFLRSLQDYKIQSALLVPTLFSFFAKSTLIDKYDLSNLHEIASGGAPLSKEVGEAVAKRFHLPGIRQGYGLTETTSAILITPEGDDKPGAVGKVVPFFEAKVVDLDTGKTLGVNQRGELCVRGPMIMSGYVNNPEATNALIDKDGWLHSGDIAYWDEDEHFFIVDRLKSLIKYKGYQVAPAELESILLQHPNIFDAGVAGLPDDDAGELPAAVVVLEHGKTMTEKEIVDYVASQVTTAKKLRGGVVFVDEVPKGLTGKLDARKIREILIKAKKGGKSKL
A549 tox-2: counter-screen for Nrf2 inhibitors: cytotoxicity in A549 ARE cells; shares compounds with Nrf2 block; A549 ARE-Fluc cells, cytotoxicity counterscreen; Potency, µM (series often up to 46.1 µM), without a hit: at the highest dose activity change, negative = cytotoxicity, most hits filed as inhibitors; hit rate 2% among 1,400; AID 720523;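 also: potency is read from the fitted curve at half-maximal effect; cells exposed to compounds for 18 to 24 hours; % is scaled to controls: 0 for no effect and ±100 for the full control effect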
Nrf2 ARE inh: reduces Nrf2 ARE reporter signal in A549 cells; shares compounds with Nrf2 block; A549 ARE-firefly luciferase reporter, luminescence; Potency, µM (highest dose often 46.1 µM), for inactives: at the highest dose activity change, negative = inhibition, most hits filed as inhibitors; hit rate 74% among 1,400; AID 720524; also: potency is read from the fitted curve at half-maximal effect; % is scaled to controls: 0 for no effect and ±100 for the full control effect; nearly all actives have a fitted effect of over 65% in size
* = called active by the depositor; ! = a repeat was not active. Rows were chosen to be rich in hits. Some 2.3% of all compounds tested hit in one or more screens of this group. Unless noted, calls follow the shape of the dose curve; as a rule, active = well fitted curve in the direction sought with a large enough effect; inconclusive = small, poorly fitted or top-dose-only effect, or another doubt; inactive = no such curve, though single readings can be large; an effect the other way counts as inactive or inconclusive.

`O=S(=O)(Nc1cc(Br)cc2cccnc12)c1cccc2ccccc12` gave Nrf2 block 2.3µM*, A549 tox-1 inconclusive, FLuc enzyme inh -1%, A549 tox-2 inconclusive and Nrf2 ARE inh 7.3µM*.
Cc1ccc(NC(=O)CN2C(=O)C(c3ccc(F)cc3)=NC23CCCCC3)c(C)c1 was read as Nrf2 activator 5%, Nrf2 block -27% and A549 tox-1 -10%.
Screening Cc1c(C(C)NC(=O)c2cc(COc3cccc4cnccc34)on2)cnn1C (stereo not given) returned Nrf2 activator 0%, Nrf2 block 8.2µM*, IL-2 act -1, A549 tox-1 -17%, FLuc enzyme inh -14%, A549 tox-2 1% and Nrf2 ARE inh 7.3µM*.
Cc1ccc(S(=O)(=O)NCc2ccncc2)cc1 was read as Nrf2 activator 2%, Nrf2 block 2.6µM*, IL-2 act -1, A549 tox-1 -6%, FLuc enzyme inh 3%, A549 tox-2 -7% and Nrf2 ARE inh 18µM*.
`Cc1ccc(C(=O)Oc2cc(N)n(S(=O)(=O)c3ccc(C)cc3)n2)cc1` gave Nrf2 activator -2%, Nrf2 block 1.2µM*, IL-2 act -2, A549 tox-1 -5%, FLuc enzyme inh -3%, A549 tox-2 -1% and Nrf2 ARE inh 4.6µM*.
For CO[C@H]1/C=C/O[C@@]2(C)Oc3c(C)c(O)c4c(O)c(c(C=NN5CCN(C)CC5)c(O)c4c3C2=O)NC(=O)/C(C)=C\C=C\[C@H](C)[C@H](O)[C@@H](C)[C@@H](O)[C@@H](C)[C@H](OC(C)=O)[C@@H]1C the results were Nrf2 activator 0%, Nrf2 block 4.1µM*, IL-2 act 1, A549 tox-1 inconclusive, FLuc enzyme inh -10%, A549 tox-2 inconclusive and Nrf2 ARE inh 4.6µM*.
Screening O=C(Cn1c(=O)n(-c2ccc(Cl)cc2)c(=O)c2c3c(sc21)CCCCC3)Nc1cccc(Cl)c1 returned Nrf2 activator 1%, Nrf2 block 9% and A549 tox-1 -4%.
`COc1ccc(NC(=O)c2ccco2)cc1NC(=O)C(C)(C)Oc1ccc(Cl)cc1` gave Nrf2 activator 10%, Nrf2 block 21µM* and A549 tox-1 -23%.
`Cc1ccc(-n2c(-c3ccccc3)c[n+]3c2CCC3)cc1` gave Nrf2 activator 0%, Nrf2 block 5.8µM*, IL-2 act -3, A549 tox-1 inconclusive, FLuc enzyme inh 0%, A549 tox-2 -6% and Nrf2 ARE inh 6.5µM*.
For N#Cc1nc(-c2ccco2)oc1N1CCN(c2cccc(Cl)c2)CC1 the results were Nrf2 activator 0%, Nrf2 block 1.8µM*, IL-2 act -1, A549 tox-1 0%, FLuc enzyme inh -23%, A549 tox-2 inconclusive and Nrf2 ARE inh 10µM*.
For CCCN1CNc2c(c(=O)[nH]c(=S)n2CCc2ccccc2Cl)C1 the results were Nrf2 block 18% and A549 tox-1 0%.
`O=C(Oc1cccnc1)c1ccc([N+](=O)[O-])cc1Cl` gave Nrf2 activator -1%, Nrf2 block 1µM*, IL-2 act -2, A549 tox-1 5%, FLuc enzyme inh 4% and A549 tox-2 inconclusive.
`O=C(Nc1ccc(Cl)cc1)Nc1ccc(N2CCCC2)c(S(=O)(=O)Nc2ccccc2Cl)c1` gave Nrf2 activator 2%, Nrf2 block 3.3µM*, IL-2 act -2, A549 tox-1 inconclusive, FLuc enzyme inh 0%, A549 tox-2 inconclusive and Nrf2 ARE inh 6.5µM*.
For O=C(CC1(O)C(=O)Nc2ccccc21)c1ccccc1O (stereo not given) the results were Nrf2 activator 3%, Nrf2 block -10%, IL-2 act 0 and A549 tox-1 -9%.
Screening Cc1ccccc1-c1nc2cc(NC(=O)COc3ccc(F)cc3)ccc2o1 returned Nrf2 activator 1%, Nrf2 block -5% and A549 tox-1 1%.
`CCCC(=O)Nc1nc(C)c(-c2csc(Nc3ccc(Cl)cc3)n2)s1` gave Nrf2 activator 9%, Nrf2 block 7.3µM*, IL-2 act 0, A549 tox-1 inconclusive, FLuc enzyme inh 17µM*, A549 tox-2 -17% and Nrf2 ARE inh inconclusive.
CCOC(=O)N1CCC(Nc2ncnc3c2cnn3-c2ccc(C)cc2C)CC1 was read as Nrf2 activator 1%, Nrf2 block 8.2µM*, IL-2 act -3, A549 tox-1 -16%, FLuc enzyme inh 1%, A549 tox-2 -2% and Nrf2 ARE inh 13µM*.
For c1ccc(CSc2nc3ccccc3[nH]2)cc1 the results were Nrf2 activator 2%, Nrf2 block 25%, IL-2 act -3 and A549 tox-1 1%.
`Cc1cc(NC(=O)CSc2nc3c(sc4ccccc43)c(=O)n2CCc2ccccc2)n[nH]1` gave Nrf2 activator -1%, Nrf2 block -27%, IL-2 act 0 and A549 tox-1 -10%.
For CC(=O)c1sc(-c2ccc(F)cc2)cc1NS(=O)(=O)c1ccc(C)cc1 the results were Nrf2 activator 0%, Nrf2 block 1%, IL-2 act 1 and A549 tox-1 -12%.
O=C(NC(=S)NNC(=O)c1cnccn1)c1ccc(Cl)cc1 was read as Nrf2 activator 0%, Nrf2 block 5.8µM*, IL-2 act 7, A549 tox-1 -26%, FLuc enzyme inh -11%, A549 tox-2 -14% and Nrf2 ARE inh 5.8µM*.
Cc1ccc([N+](=O)[O-])cc1S(=O)(=O)N1CCn2cccc2C1c1ccccc1F (stereo not given) was read as Nrf2 activator 0% and A549 tox-1 0%.
For O=C(Nc1nonc1NC(=O)c1cccs1)c1cccs1 the results were Nrf2 activator 7%, Nrf2 block 1.6µM*, IL-2 act 3, A549 tox-1 inconclusive, FLuc enzyme inh -15%, A549 tox-2 -12% and Nrf2 ARE inh 6.5µM*.
Screening CO/N=C/c1ccc(N2CCN(C(=O)c3ccc(Cl)cc3Cl)CC2)c([N+](=O)[O-])c1 returned Nrf2 activator 0%, Nrf2 block 6.5µM*, IL-2 act -3, A549 tox-1 -28%, FLuc enzyme inh -1%, A549 tox-2 -22% and Nrf2 ARE inh 12µM*.

High-throughput results as filed in PubChem BioAssay.
